According to the supplement of paper PMC12669032:
Values joined by “and” are separate entries in the source; they are usually repeats but may differ in a detail not shown here. Equal values may be shown once. A number with no mark means an inactive call.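 Rule for the calls: active = AUC reduced over 20% with Padj below 0.05 in at least 2 of 3 replicates; inactive = otherwise.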

Columns and labels:
Test in all cases: growth AUC relative to DMSO control (median of replicates) (fraction); higher = more growth (less inhibition), active = hit call of the paper
Conditions in all cases: 20 µM; 24 h
Akkermansia muciniphila = system: Akkermansia muciniphila
Summary of the method: (§1)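 Gut bacteria were grown singly in mGAM at 37 °C without oxygen, from OD600 0.05, alongside 20 µM compound in 1% DMSO, and OD600 was read each hour for 24 h. Area under the growth curve was normalised to the median of solvent-only wells per plate, or to row and column medians on the industrial chemical plate. The minimum OD was set to 0 beforehand, and the reported value is the median of three biological replicates grown on separate days.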

Bacteroides caccae = system: Bacteroides caccae
Summary of the method: as §1

Bacteroides clarus = system: Bacteroides clarus
Summary of the method: as §1

Bacteroides dorei = system: Bacteroides dorei
Summary of the method: as §1

Bacteroides stercoris = system: Bacteroides stercoris
Summary of the method: as §1

[1] = system: Bacteroides thetaiotaomicron
Summary of the method: as §1

Bacteroides uniformis = system: Bacteroides uniformis
Summary of the method: as §1

[2] = system: Bifidobacterium longum subsp. longum
Summary of the method: as §1

Clostridium difficile = system: Clostridium difficile
Summary of the method: as §1

Collinsella aerofaciens = system: Collinsella aerofaciens
Summary of the method: as §1

Row | Compound | growth AUC (Akkermansia muciniphila) | growth AUC (Bacteroides caccae) | growth AUC (Bacteroides clarus) | growth AUC (Bacteroides dorei) | growth AUC (Bacteroides stercoris) | growth AUC [1] | growth AUC (Bacteroides uniformis) | growth AUC [2] | growth AUC (Clostridium difficile) | growth AUC (Collinsella aerofaciens)
1 | ClC1=C(Cl)C2(Cl)[C@H]3[C@@H]4O[C@@H]4[C@H](Cl)[C@H]3C1(Cl)C2(Cl)Cl (single isomer, unassigned; isomer b) | 1.29 | 0.98 | 0.973 | 0.933 | 0.752 | 0.96 | 0.89 | 1.19 | 1.01 | 0.957
2 | Cc1c(COC(=O)[C@@H]2[C@H](/C=C(\Cl)C(F)(F)F)C2(C)C)cccc1-c1ccccc1 | 0.924 | 0.971 | 0.998 | 1.01 | 0.972 | 0.974 | 1.01 | 0.923 | 1.02 | 0.928
3 | COCC(=O)N(c1c(C)cccc1C)C(C)C(=O)OC (stereo not given) | 1.11 | 1.03 | 1.02 | 1.03 | 1.08 | 1.02 | 1.02 | 1.1 | 1.04 | 1.02
4 | CCOP(=S)(OCC)SCn1nnc2ccccc2c1=O | 0.989 | 0.969 | 0.993 | 1.01 | 1.1 | 0.908 | 0.913 | 1.04 | 1.02 | 1.03
5 | CC(C)=NOCCOC(=O)[C@@H](C)Oc1ccc(Oc2cnc3cc(Cl)ccc3n2)cc1 | 0.861 | 0.965 | 1 | 0.958 | 0.876 | 0.937 | 0.899 | 0.924 | 0.981 | 0.954
6 | C1=Cc2cccc3cccc1c23 | 1.01 | 1.02 | 0.996 | 1.02 | 1.03 | 1.01 | 1 | 0.946 | 1 | 0.995
7 | COc1cccc(C(=O)NN(C(=O)c2cc(C)cc(C)c2)C(C)(C)C)c1C | 1.14 | 0.966 | 0.996 | 0.933 | 0.951 | 0.986 | 0.958 | 0.975 | 0.969 | 0.92
8 | O=C(OC1CCCCC1)c1ccccc1C(=O)OC1CCCCC1 | 1 | 0.967 | 0.997 | 0.985 | 1.09 | 0.951 | 0.985 | 1 | 0.995 | 0.943
9 | CCCN(CCC)c1c([N+](=O)[O-])cc(C(C)C)cc1[N+](=O)[O-] | 1.12 | 1.01 | 0.978 | 0.994 | 0.991 | 0.962 | 1.03 | 1.02 | 0.991 | 0.99
10 | CSc1nc(NC(C)C)nc(NC(C)C)n1 | 0.876 | 1.02 | 0.976 | 1.01 | 0.95 | 0.949 | 0.983 | 1.08 | 1.02 | 1.04
11 | COc1ccc(/C(=C/C(=O)N2CCOCC2)c2ccc(Cl)cc2)cc1OC | 1.1 | 0.962 | 1 | 0.93 | 1.33 | 0.978 | 0.954 | 1.04 | 0.932 | 0.93
12 | CC1(C)C(/C=C(\Cl)c2ccc(Cl)cc2)C1C(=O)OC(C#N)c1ccc(F)c(Oc2ccccc2)c1 (stereo not given) | 0.965 | 0.993 | 0.985 | 1.04 | 1 | 1 | 0.99 | 0.94 | 1.09 | 1.04
13 | CCCOP(=S)(OCCC)SCC(=O)N1CCCCC1C (stereo not given) | 0.978 | 0.956 | 0.953 | 0.968 | 0.892 | 0.873 | 0.9 | 1.06 | 1.02 | 1.06
14 | CCCCN(CCCC)N=O | 0.985 | 1.01 | 1.02 | 1.01 | 1 | 1 | 1 | 1.01 | 1.01 | 1.03
15 | Clc1ccc(Cl)c(Cl)c1Cl | 0.865 | 0.985 | 0.958 | 1.02 | 1.04 | 0.992 | 0.996 | 0.99 | 1 | 0.982
16 | CCOC(=O)CC(SP(=S)(OC)OC)C(=O)OCC (stereo not given) | 1.13 | 0.953 | 1 | 0.881 | 0.982 | 0.977 | 0.965 | 1.09 | 0.845 | 0.955
17 | CCSC(=O)N1CCCCCC1 | 0.873 | 1.05 | 0.974 | 1 | 1 | 0.995 | 0.966 | 0.992 | 0.992 | 0.981
18 | CCOCn1c(-c2ccc(Cl)cc2)c(C#N)c(Br)c1C(F)(F)F | 1.07 | 0.902 | 0.956 | 0.945 | 0.914 | 0.95 | 0.943 | 1.04 | 0.816 | 0.926
19 | CC(=NC#N)N(C)Cc1ccc(Cl)nc1 | 0.993 and 0.945 | 0.979 and 0.959 | 1.02 and 0.96 | 0.993 and 1.01 | 1.08 and 0.985 | 0.987 and 0.95 | 1 and 0.993 | 1.03 and 0.979 | 0.986 and 1 | 1.02
20 | Clc1ccccc1Cl | 0.952 | 1.02 | 1.02 | 0.992 | 0.991 | 0.986 | 1.03 | 1.11 | 0.996 | 0.975
21 | COc1c(Cl)ccc(Cl)c1Cl | 1.02 | 0.971 | 0.985 | 0.995 | 1.19 | 1.01 | 0.99 | 1.04 | 1.01 | 0.98
22 | N#Cc1c(O)c(Cl)c(Cl)c(C#N)c1Cl | 1.02 | 0.98 | 0.979 | 0.969 | 0.979 | 0.995 | 0.784 (active) | 1.02 | 1.02 | 0.985
23 | CC1(C)C(C=C(Cl)Cl)C1C(=O)OCc1cccc(Oc2ccccc2)c1 (mixture of isomers) | 1.02 | 0.991 | 0.98 | 1.01 | 1.07 | 1.02 | 1.03 | 0.957 | 1.01 | 0.942
24 | O=C(O)C(F)(F)C(F)(F)C(F)(F)C(F)(F)C(F)(F)C(F)(F)C(F)(F)F | 1.01 | 1 | 1 | 0.998 | 1.01 | 1.04 | 0.963 | 1.04 | 0.991 | 1
25 | COc1nn(CSP(=S)(OC)OC)c(=O)s1 | 1.01 | 1.01 | 1.02 | 0.992 | 1.04 | 1.04 | 1.02 | 1.02 | 0.996 | 1.03
26 | C=CCC1=C(C)C(OC(=O)[C@@H]2[C@@H](C=C(C)C)C2(C)C)CC1=O (stereo not given in full) | 1.01 | 0.983 | 1.02 | 1.05 | 1.08 | 0.96 | 1.01 | 1 | 1.04 | 1.03
27 | CCOC(=O)Nc1cccc(OC(=O)Nc2ccccc2)c1 | 0.899 | 1.06 | 0.961 | 1 | 0.889 | 0.998 | 0.95 | 0.944 | 0.986 | 0.977
28 | O=C(O)CNCP(=O)(O)O | 1.07 | 1.06 | 0.999 | 0.981 | 1.08 | 1.02 | 0.977 | 1.05 | 1.06 | 0.997
